Sampled rows, rich in hits. Any-hit rate of the full collection: about 21%.
Shiga toxin inh: blocks Shiga toxin action in Vero cells; Vero cells, Shiga toxin protein synthesis inhibition reporter; inhibition, % at 38.7 µM; actives 9.2% (n = 290,000); in the data active = inhibition mostly above about 28%, no sharp cut-off; inactive = mostly below about 43%
CHX counter: affects cycloheximide protein synthesis inhibition readout, counter-screen; cell reporter, cycloheximide protein synthesis inhibition counterscreen; max response, %; actives 12% (n = 300,000); AID 2314; in the data active = max response mostly above about 13%, no sharp cut-off; inactive = mostly below about 14%; also: read at 38.3 µM for the half of the compounds with a filed dose
NS1 inh: influenza NS1 inhibition | actives 0.4% (n = 270,000) | Potency, µM (highest dose often 46.1 µM); also: actives are rising curves; nearly all actives have a fitted effect of over 50% in size
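OD600 was taken as the measure of yeast growth restored by compound in an NS1-expressing S. cerevisiae strain. Cells had been washed out of glucose medium and diluted 1:100 into galactose -URA medium, pH 6.0.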
SARS PLP yeast: blocks SARS-CoV papain-like protease in a yeast assay. actives 0.19% (n = 330,000). S. cerevisiae expressing SARS-CoV PLpro, growth rescue. Potency, µM (titrated, usually from 32.9 µM), hits mostly activators. AID 485353; also: nearly all actives have a fitted effect of over 55% in size
Pf growth 96h: P. falciparum growth inhibition at 96 hours; P. falciparum luciferase reporter growth, 96 h; actives 6.9% (n = 320,000); Potency, µM (highest dose often 28.7 µM), usual class: inhibitors; active = well fitted inhibition curve with a large enough effect; inconclusive = small, poorly fitted or top-dose-only effect, or another doubt; inactive = no such curve, though single readings can be large or run the other way
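Readout is luminescence from an integrated firefly luciferase in P. falciparum. Red cells, 2% hematocrit and 0.05% parasitemia final, were cultured with compound through two parasite generations (96 hours) at 37 C, 5% CO2.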
Pf growth 48h: P. falciparum growth inhibition at 48 hours (one generation); Potency, µM (series often up to 28.7 µM), actives largely listed as inhibitors; P. falciparum luciferase growth in erythrocytes, 48 h; actives 5.9% (n = 310,000); active = well fitted inhibition curve with a large enough effect; inconclusive = small, poorly fitted or top-dose-only effect, or another doubt; inactive = no such curve, though single readings can be large or run the other way
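First compound was added to culture medium, then infected red cells at 0.1% parasitemia and 2% hematocrit (final). After incubation at 37 C under 5% CO2, luciferase detection reagent was dispensed and light output recorded.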
Numbers stand for hits; - = inactive; ? = inconclusive; . = no result given; ! = repeats disagree; [ ] = another dose, or the depositor's remark. Unless noted, calls follow the shape of the full dose curve.

SMILES | Shiga toxin inh | CHX counter | NS1 inh | SARS PLP yeast | Pf growth 96h | Pf growth 48h
O=C(O)c1cnn(-c2nc(-c3ccc(Cl)c(Cl)c3)cs2)c1C(F)(F)F | - | 19 | - | - | ? | -
CNC(=S)N(CCc1c(C)[nH]c2ccccc12)Cc1cc(OC)c(OC)c(OC)c1 | - | - | - | - | ? | ?
CCOC(=O)C1C(=O)C=C(c2ccc(C)cc2)CC1c1cccc([N+](=O)[O-])c1 (centres undefined) | - | - | ? | - | 6.6µM | ?
Cc1ccccc1OCCn1c(=O)oc2ccccc21 | - | - | - | - | - | ?
COc1cc(OC)c(N(C)S(=O)(=O)c2cccc(C(=O)Nc3nccs3)c2)cc1Cl | . | . | . | - | . | .
O=C(COc1ccc(Cl)cc1Cl)NNC(=O)c1cccnc1 | - | - | - | - | - | ?
CCOC(=O)Cn1c(=O)oc2cc(S(=O)(=O)NC3CCCCC3)ccc21 | - | - | - | - | ? | -
Fc1ccc(-c2nnc(SCc3cccnc3)o2)cc1 | 66 | 26 | - | - | - | -
CC(C)=CC(=O)Nc1nnc(-c2ccccc2)s1 | 14 | 46 | - | - | - | -
N=C1c2ccccc2CN1NC(=O)c1cccc(S(=O)(=O)N2CCCC2)c1 | - | - | - | - | - | -
O=C(N/N=C/c1cccnc1)c1ccccc1OCc1cccc(Br)c1 | - | - | . | - | - | ?
Cc1ccc(OCC(=O)O/N=C(\N)c2cccnc2)cc1 | 68 | 23 | - | - | - | -
O=C(Nc1ccccc1)Nc1cccc(-c2nnco2)c1 | 48 | 20 | - | - | - | -
COc1ccc(-c2nc(C#N)c(NCC3CCCO3)o2)cc1 (centres undefined) | 73 | 25 | - | - | . | -
CC(=O)c1sc(NC(=O)C=C(C)C)nc1C | 66 | 44 | - | - | . | -
COc1ccc(Cc2nc3ccc(C(=O)NCc4ncc(C)[nH]4)cc3o2)cc1OC | - | - | - | - | - | -
Cc1cccc(-c2nc(C#N)c(N3CCCCCC3)o2)c1 | 70 | 28 | - | - | . | -
COc1ccc(Cc2nc3ccc(C(=O)N(C)CC4COCCO4)cc3o2)cc1 (centres undefined) | 71.6 | 39.3 | - | - | - | ?
N#Cc1cnn(-c2nc(SCc3ccccc3)nc3sc4c(c23)CCCC4)c1N | - | - | - | - | ? | -
O=C(COc1ccc2ccccc2c1)NC1=NCCS1 | 107.4 | 43.3 | - | - | . | -
COc1ccc(CNC(=O)CN2C(=O)COc3ccc(S(=O)(=O)N4CCOCC4)cc32)cc1 | - | - | - | - | ? | -
COc1ccc(C(=O)OC(C)CN2CCN(C)CC2)cc1 (centres undefined) | - | 12 | - | - | ? | -
CCOC(=O)[C@@H]1[C@H]2COc3ccc(Br)cc3[C@@H]2N2C(=O)N(c3ccc(Cl)cc3)C(=O)[C@@]12C | . | . | . | - | . | .
CCOC(=O)c1cc(-c2ccccc2)sc1NC(=O)C(C)N1C(=O)c2ccccc2C1=O (centres undefined) | - | - | - | - | - | -
O=C(NCc1ccco1)c1ccccc1NS(=O)(=O)c1ccc2c(c1)OCCO2 | - | - | - | . | . | 17µM
SMILES | Shiga toxin inh | CHX counter | NS1 inh | SARS PLP yeast | Pf growth 96h | Pf growth 48h
CC(C)N(CCCNC(=O)C1CCC(CNS(=O)(=O)c2ccccc2)CC1)Cc1ccccc1 (centres undefined) | - | - | - | - | ? | -
Cc1ccc(NC(=O)C2C3C=CC(O3)C2C(=O)O)cc1C (centres undefined) | . | 52 | - | - | - | -
O=C(/C=C/c1cccs1)N1CCC2(CC1)Oc1ccc(F)cc1C(=O)C21CC(c2ccccc2)=NO1 (centres undefined) | - | - | - | - | 9.3µM | 10µM
Cc1cccc(NC(=O)C2C3C=CC(O3)C2C(=O)O)c1 (centres undefined) | - | - | - | - | ? | -
O=C(Nc1cccc(-c2nnc(-c3ccco3)o2)c1)c1ccccc1 | - | - | . | - | - | -[5.75 µM]
COC(=O)c1csc(C(=O)c2c[nH]c3ccccc23)n1 | 42! | 23! | . | . | . | .
CN(Cc1ccccc1)C(=O)CCS(=O)(=O)c1ccc2c(c1)oc(=O)n2C | - | - | - | - | 13µM | -
C#CCN(CC=C)C(=O)c1ccc2nc(C3CCCCC3)oc2c1 | - | 19.1 | - | - | ? | -
O=C(O)c1ccccc1-c1csc(-c2ccccc2)n1 | 79 | 23 | - | - | - | -
C[C@@H](/C=C/c1ccc2ccccc2c1)C1COC(=O)C[C@H]1O (some centres undefined) | - | - | . | . | . | .
CCc1nnc(NC(=O)c2ccc(C)o2)s1 | 44.0 | 36.2 | - | - | - | -
COc1ccc([C@H]2CC(=O)C=C(c3ccc(OC)nc3)C2)cc1 | . | . | . | - | ? | -
COc1ccc(C(CC(=O)Nc2nccs2)n2cccc2)cc1 (centres undefined) | 150 | 31 | - | - | - | -
C/C(=N/NC(=O)c1ccc(C)s1)c1ccncc1 | 60 | 30 | - | - | ? | -
CC(=O)c1c(CC(=O)O)[nH]n(-c2nc3ccccc3s2)c1=O | - | - | - | - | - | .
BrCC1C[n+]2c(SCc3ccccc3)nc3sc4c(c3c2O1)CCCC4 (centres undefined) | 80 | 31 | - | - | - | -
O=[N+]([O-])c1ccccc1/C=N\Nc1nccs1 | - | - | - | - | ? | -
Cc1cc(C(=O)Nc2ccc(C)c(S(=O)(=O)N3CCOCC3)c2)c(C)o1 | - | - | . | - | - | ?
O=C(Nc1cccc(Cl)c1)N1CCN(Cc2ccccc2)CC1 | 41 | 21 | - | - | - | -
COc1ccc(CN=C(C)c2c(C(F)(F)F)[nH]n(-c3nc4ccccc4s3)c2=O)cc1 | 122 | 42 | - | - | . | -
Cc1oc2c(cc(NS(=O)(=O)c3cccs3)c3ccccc32)c1C(=O)OC(C)C | - | - | - | - | 9.3µM | ?
CCOP(=O)(OCC)C(Nc1ccc(C(=O)O)cc1)c1ccccc1 (centres undefined) | - | - | - | - | - | -
N/C(=N\OC(=O)c1cccs1)c1cccc(Br)c1 | 77.5 | 39.3 | - | - | - | -
CCOC(=O)C1(Cc2ccccc2Cl)CCN(C(=O)c2cc(C)on2)CC1 | 40 | 28 | - | - | ? | -
CC(C)(C)n1cnc2cc(NCc3cccs3)ccc21 | 120.0 | 30.2 | . | - | - | -
SMILES | Shiga toxin inh | CHX counter | NS1 inh | SARS PLP yeast | Pf growth 96h | Pf growth 48h
CC1CN(CC(=O)Nc2ccc([N+](=O)[O-])cc2Br)CC(C)O1 (centres undefined) | - | - | . | - | - | -
CCS(=O)(=O)N1CCC(NC(=O)C(Cc2ccc(OC)c(OC)c2)NC(C)=O)CC1 (centres undefined) | . | - | - | - | - | -
O=C(NCc1ccco1)c1ccccc1NS(=O)(=O)c1cccs1 | - | - | - | - | ? | -
O=C(O)c1ccc(N2CC3CC(C2)c2cccc(=O)n2C3)c(NC(=S)Nc2ccc(Br)cc2)c1 (centres undefined) | - | - | . | - | - | -
CCOC(=O)c1cn(CC(=O)Nc2ccccc2C(=O)OCC)nn1 | - | - | - | - | - | -
C=CCn1nnc2sc3c(c2c1=O)CCC(C)C3 (centres undefined) | 49 | 29 | - | - | - | .
CC(C)c1ccc(-n2c(O)c(/C=N/NC(=O)c3ccccc3O)c(=O)[nH]c2=S)cc1 | 48 | 33 | ? | - | - | -
COc1cc(C(=O)N2CCN(C)C(C)C2)ccc1OC1CCN(C(C)=O)CC1 (centres undefined) | - | - | - | - | - | -
Cc1ccc(-c2cc(C(=O)Nc3c(C#N)cnn3C)no2)cc1 | 56 | 14 | - | - | . | -
